# Measured values from PubChem BioAssay AID1159580 (chemical genetic matrix, 2015).
# The whole screen tested about 5,500 compounds, of which about 2,000 (36%) were called active. Inconclusive results (about 18%) are left out. The list shows a part of the results. A number with no mark means an inactive call. Cut-off read from the data, not from the text of the source: active = normalized growth mostly below about 0.91 (no sharp cut-off); inconclusive = no clear call, values can overlap the other calls; inactive = mostly above about 0.92.
# Assay: chemical genetic growth profiling, strain panel (AID 1159580);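 note: tested at 20 µM; growth read once vehicle control cultures reached saturation at 30 °C; 1 = growth at the plate median or of vehicle wells; lower values mean less growth of the strain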
# Settings: growth OD
# [1] = S. cerevisiae deletion strains, locus YBR229C, strain ROT2, active compounds read low
# [2] = S. cerevisiae deletion strains, locus YDL101C, strain DUN1, active compounds read low
# [3] = S. cerevisiae deletion strains, locus YDR150W, strain NUM1, active compounds read low
# [4] = S. cerevisiae deletion strains, locus YEL061C, strain CIN8, active compounds read low
# [5] = S. cerevisiae deletion strains, locus YHR030C, strain SLT2, active compounds read low
# [6] = S. cerevisiae deletion strains, locus YJR043C, strain POL32, active compounds read low
# [7] = S. cerevisiae deletion strains, locus YLR039C, strain RIC1, active compounds read low
# [8] = S. cerevisiae deletion strains, locus YLR262C, strain YPT6, active compounds read low
# [9] = S. cerevisiae deletion strains, locus YMR263W, strain SAP30, active compounds read low
# [10] = S. cerevisiae deletion strains, locus YMR307W, strain GAS1, active compounds read low
# [11] = S. cerevisiae deletion strains, locus YPL055C, strain LGE1, active compounds read low
smiles,measurement,setting,value
Cc1cc(I)c(C)cc1I,normalized growth,"S. cerevisiae deletion strains, locus YAL013W, strain DEP1, active compounds read low",1.01
same,normalized growth,[1],0.989
same,normalized growth,"S. cerevisiae deletion strains, locus YCL061C, strain MRC1, active compounds read low",0.994
same,normalized growth,[2],1.02
same,normalized growth,"S. cerevisiae deletion strains, locus YDL134C, strain PPH21, active compounds read low",0.986
same,normalized growth,[3],1.04
same,normalized growth,[4],0.966
same,normalized growth,"S. cerevisiae deletion strains, locus YGR078C, strain PAC10, active compounds read low",1
same,normalized growth,[5],0.805
same,normalized growth,"S. cerevisiae deletion strains, locus YHR087W, strain rtc3, active compounds read low",0.979
same,normalized growth,[6],0.994
same,normalized growth,"S. cerevisiae deletion strains, locus YJR075W, strain HOC1, active compounds read low",0.976
same,normalized growth,[7],0.955
same,normalized growth,"S. cerevisiae deletion strains, locus YLR058C, strain SHM2 (second series), active compounds read low",0.992
same,normalized growth,"S. cerevisiae deletion strains, locus YLR085C, strain ARP6, active compounds read low",0.953
same,normalized growth,[8],0.872
same,normalized growth,"S. cerevisiae deletion strains, locus YML094W, strain GIM5, active compounds read low",0.95
same,normalized growth,"S. cerevisiae deletion strains, locus YMR219W, strain ESC1, active compounds read low",1
same,normalized growth,[9],0.976
same,normalized growth,[10],0.7
same,normalized growth,"S. cerevisiae deletion strains, locus YNL153C, strain GIM3, active compounds read low",0.984
same,normalized growth,"S. cerevisiae deletion strains, locus YNL298W, strain CLA4 (second series), active compounds read low",0.935
same,normalized growth,"S. cerevisiae deletion strains, locus YNL322C, strain KRE1, active compounds read low",1
same,normalized growth,"S. cerevisiae deletion strains, locus YNR030W, strain Alg12, active compounds read low",0.943
same,normalized growth,[11],0.966
same,normalized growth,"S. cerevisiae deletion strains, locus YPL241C, strain CIN2, active compounds read low",0.978
same,normalized growth,"S. cerevisiae deletion strains, locus YPR135W, strain CTF4, active compounds read low",0.925
CCC/C=C1\OC(=O)C2=C1CCC=C2,normalized growth,"S. cerevisiae deletion strains, locus YBR021W, strain FUR4, active compounds read low",0.967
same,normalized growth,[1],1.01
same,normalized growth,"S. cerevisiae deletion strains, locus YCL029C, strain bik1, active compounds read low",0.978
same,normalized growth,"S. cerevisiae deletion strains, locus YDL035C, strain GPR1, active compounds read low",0.952
same,normalized growth,"S. cerevisiae deletion strains, locus YDL074C, strain BRE1, active compounds read low",0.945
same,normalized growth,[2],0.984
same,normalized growth,"S. cerevisiae deletion strains, locus YDL185W, strain tfp1, active compounds read low",0.986
same,normalized growth,"S. cerevisiae deletion strains, locus YDL192W, strain arf1, active compounds read low",0.972
same,normalized growth,"S. cerevisiae deletion strains, locus YDR101C, strain arx1, active compounds read low",0.949
same,normalized growth,[3],1.02
same,normalized growth,"S. cerevisiae deletion strains, locus YDR162C, strain NBP2, active compounds read low",0.993
same,normalized growth,"S. cerevisiae deletion strains, locus YDR318W, strain mcm21, active compounds read low",0.998
same,normalized growth,"S. cerevisiae deletion strains, locus YDR388W, active compounds read low",0.978
same,normalized growth,"S. cerevisiae deletion strains, locus YDR502C, strain sam2, active compounds read low",0.957
same,normalized growth,[4],1
same,normalized growth,"S. cerevisiae deletion strains, locus YER110C, active compounds read low",0.971
same,normalized growth,"S. cerevisiae deletion strains, locus YER155C, strain BEM2, active compounds read low",1.03
same,normalized growth,"S. cerevisiae deletion strains, locus YER167W, strain BCK2, active compounds read low",0.998
same,normalized growth,"S. cerevisiae deletion strains, locus YGL078C, strain dbp3, active compounds read low",0.963
same,normalized growth,"S. cerevisiae deletion strains, locus YGL086W, strain mad1, active compounds read low",0.929 (active)
same,normalized growth,"S. cerevisiae deletion strains, locus YGL248W, strain PDE1, active compounds read low",0.975
same,normalized growth,"S. cerevisiae deletion strains, locus YGR135W, strain pre9, active compounds read low",0.965
same,normalized growth,"S. cerevisiae deletion strains, locus YGR252W, strain gcn5, active compounds read low",0.974
same,normalized growth,[5],1.02
same,normalized growth,"S. cerevisiae deletion strains, locus YHR079C, strain IRE1 (second series), active compounds read low",0.987
same,normalized growth,"S. cerevisiae deletion strains, locus YHR094C, strain hxt1, active compounds read low",0.982
same,normalized growth,"S. cerevisiae deletion strains, locus YHR129C, strain ARP1, active compounds read low",0.989
same,normalized growth,"S. cerevisiae deletion strains, locus YHR200W, strain rpn10, active compounds read low",0.986
same,normalized growth,"S. cerevisiae deletion strains, locus YIL066C, strain RNR3, active compounds read low",0.97
same,normalized growth,"S. cerevisiae deletion strains, locus YIL073C, strain SPO22, active compounds read low",0.93
same,normalized growth,"S. cerevisiae deletion strains, locus YIL125W, strain kgd1, active compounds read low",0.973
same,normalized growth,"S. cerevisiae deletion strains, locus YIR030C, strain dcg1, active compounds read low",0.988
same,normalized growth,"S. cerevisiae deletion strains, locus YJL095W, strain BCK1, active compounds read low",0.968
same,normalized growth,"S. cerevisiae deletion strains, locus YJL134W, strain LCB3, active compounds read low",1.01
same,normalized growth,"S. cerevisiae deletion strains, locus YJL168C, strain set2, active compounds read low",0.986
same,normalized growth,"S. cerevisiae deletion strains, locus YJL187C, strain SWE1 (second series), active compounds read low",0.99
same,normalized growth,[6],0.956
same,normalized growth,"S. cerevisiae deletion strains, locus YKL009W, strain mrt4, active compounds read low",0.868 (active)
same,normalized growth,"S. cerevisiae deletion strains, locus YKL068W, active compounds read low",0.994
same,normalized growth,"S. cerevisiae deletion strains, locus YKL085W, strain MDH1 (second series), active compounds read low",0.958
same,normalized growth,"S. cerevisiae deletion strains, locus YKL085W, strain MDH1, active compounds read low",0.958
same,normalized growth,"S. cerevisiae deletion strains, locus YKR001C, strain vps1, active compounds read low",0.963
same,normalized growth,[7],0.848
same,normalized growth,"S. cerevisiae deletion strains, locus YLR058C, strain SHM2, active compounds read low",1
same,normalized growth,"S. cerevisiae deletion strains, locus YLR102C, strain apc9, active compounds read low",0.988
same,normalized growth,[8],0.816
same,normalized growth,"S. cerevisiae deletion strains, locus YLR268W, strain sec22, active compounds read low",0.953
same,normalized growth,"S. cerevisiae deletion strains, locus YLR330W, strain CHS5, active compounds read low",1.01
same,normalized growth,"S. cerevisiae deletion strains, locus YLR342W, strain FKS1 (second series), active compounds read low",0.97
same,normalized growth,"S. cerevisiae deletion strains, locus YLR371W, strain rom2, active compounds read low",0.998
same,normalized growth,"S. cerevisiae deletion strains, locus YLR418C, strain cdc73, active compounds read low",0.959
same,normalized growth,"S. cerevisiae deletion strains, locus YML016C, strain PPZ1, active compounds read low",1
same,normalized growth,"S. cerevisiae deletion strains, locus YML032C, strain rad52, active compounds read low",1
same,normalized growth,"S. cerevisiae deletion strains, locus YML124C, strain tub3, active compounds read low",0.987
same,normalized growth,"S. cerevisiae deletion strains, locus YMR078C, strain ctf18, active compounds read low",0.959
same,normalized growth,"S. cerevisiae deletion strains, locus YMR223W, strain ubp8, active compounds read low",0.979
same,normalized growth,[9],1
same,normalized growth,[10],1.02
same,normalized growth,"S. cerevisiae deletion strains, locus YNL067W, strain RPL9B, active compounds read low",0.965
same,normalized growth,"S. cerevisiae deletion strains, locus YNL233W, strain BNI4, active compounds read low",0.992
same,normalized growth,"S. cerevisiae deletion strains, locus YNL250W, strain rad50, active compounds read low",1.01
same,normalized growth,"S. cerevisiae deletion strains, locus YNL271C, strain bni1, active compounds read low",0.971
same,normalized growth,"S. cerevisiae deletion strains, locus YNL298W, strain CLA4, active compounds read low",0.959
same,normalized growth,"S. cerevisiae deletion strains, locus YNL307C, strain MCK1, active compounds read low",0.969
same,normalized growth,"S. cerevisiae deletion strains, locus YNR052C, strain pop2, active compounds read low",1.01
same,normalized growth,"S. cerevisiae deletion strains, locus YOL012C, strain htz1",1.31
same,normalized growth,"S. cerevisiae deletion strains, locus YOL147C, strain pex11, active compounds read low",0.986
same,normalized growth,"S. cerevisiae deletion strains, locus YOR061W, strain CKA2, active compounds read low",0.996
same,normalized growth,"S. cerevisiae deletion strains, locus YOR069W, strain VPS5, active compounds read low",0.998
same,normalized growth,"S. cerevisiae deletion strains, locus YOR136W, strain idh2, active compounds read low",0.98
same,normalized growth,"S. cerevisiae deletion strains, locus YOR144C, strain elg1, active compounds read low",0.987
same,normalized growth,"S. cerevisiae deletion strains, locus YOR184W, strain ser1, active compounds read low",0.926
same,normalized growth,"S. cerevisiae deletion strains, locus YOR316C, strain cot1, active compounds read low",0.976
same,normalized growth,[11],0.969
same,normalized growth,"S. cerevisiae deletion strains, locus YPR119W, strain clb2, active compounds read low",0.983
same,normalized growth,"S. cerevisiae deletion strains, locus YPR141C, strain kar3, active compounds read low",0.977
same,normalized growth,"S. cerevisiae deletion strains, locus YPR163C, strain tif3, active compounds read low",0.97
same,normalized growth,"S. cerevisiae deletion strains, locus YPR167C, strain met16, active compounds read low",0.996
same,normalized growth,"S. cerevisiae deletion strains, strain wtn01, active compounds read low",0.965
same,normalized growth,"S. cerevisiae strains, strain wild type, active compounds read low",0.988
